Experimental data taken from PubChem BioAssay (NCI).
Compounds without any hit were thinned out: in the full panel of roughly 79,000, 15% have a hit. Calls of active or inactive are those of the source. No stated cut-off is given here; in the data, active means growth inhibition above about 70%; inactive means the rest.

Experiments:
[1] = NCI Yeast Anticancer Drug Screen. Data for the wt1 strain (AID 149);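 further: 0% = growth of vehicle-treated wt1 cultures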; settings: S. cerevisiae wt1 strain (SPY 50644) growth inhibition, stronger effect = higher value
Outline: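 Yeast wt1 strain exposed to compounds; growth inhibition measured relative to vehicle-treated controls.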

[2] = NCI Yeast Anticancer Drug Screen. Data for the rad50EPP+ strain (AID 151);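 further: 0% = growth of vehicle-treated control cultures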; settings: S. cerevisiae rad50 mutant strain, stronger effect = higher value
Outline: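 rad50EPP+ yeast treated with test compounds. Readout: growth vs vehicle control.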

[3] = NCI Yeast Anticancer Drug Screen. Data for the mgt1 strain (AID 153); settings: S. cerevisiae mgt1 mutant growth inhibition, stronger effect = higher value
Outline: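 Growth inhibition relative to vehicle controls was scored for the mgt1 yeast strain after compound exposure.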

[4] = NCI Yeast Anticancer Drug Screen. Data for the rad50 strain (AID 155);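 further: 0% = growth of vehicle-only cultures of the same strain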; settings: S. cerevisiae rad50 strain growth inhibition, stronger effect = higher value
Outline: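 Yeast carrying a defined DNA repair defect were exposed to test compounds, and growth was compared with vehicle-treated controls to give percent inhibition.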

[5] = NCI Yeast Anticancer Drug Screen. Data for the mec2-1 strain (AID 157); settings: S. cerevisiae mec2-1 strain, stronger effect = higher value
Outline: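 Growth inhibition is read against vehicle-treated controls after compound exposure of the mec2-1 yeast strain, which is defective in DNA damage repair or cell cycle control.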

[6] = NCI Yeast Anticancer Drug Screen. Data for the sgs1 mgt1 strain (AID 161);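 further: 0% = growth of cultures given vehicle only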; settings: S. cerevisiae sgs1 mgt1 strain, stronger effect = higher value
Outline: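 Compounds are added to genetically altered yeast, and growth is compared with cultures given vehicle alone to give percent inhibition.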

[7] = NCI Yeast Anticancer Drug Screen. Data for the CLN2oe strain (AID 163);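 further: 0% = growth of vehicle-only control cultures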; settings: S. cerevisiae CLN2oe strain, stronger effect = higher value
Outline: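 Compound-treated yeast; growth vs vehicle ctrl = % inhibition. Genetically altered strain (cell-cycle control).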

[8] = NCI Yeast Anticancer Drug Screen. Data for the cln2 rad14 strain (AID 165);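 further: 0% = growth equal to vehicle treated cultures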; settings: S. cerevisiae cln2 rad14 strain, stronger effect = higher value
Outline: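 Growth inhibition, relative to vehicle-treated controls, is the read-out. The test organism is a yeast strain with defined genetic alterations, cln2 rad14.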

[9] = NCI Yeast Anticancer Drug Screen. Data for the bub3 strain (AID 167); settings: S. cerevisiae bub3 mutant strain, stronger effect = higher value
Outline: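 Compounds were applied to a genetically altered yeast strain carrying a cell-cycle control defect. Growth inhibition was scored against vehicle-treated controls.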

[10] = NCI Yeast Anticancer Drug Screen. Data for the wt2 strain (AID 169);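 further: 0% = growth of vehicle-treated yeast cultures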; settings: S. cerevisiae wt2 strain growth inhibition, stronger effect = higher value
Outline: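 Compound exposure of yeast; growth compared with vehicle controls; inhibition reported.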

[11] = NCI Yeast Anticancer Drug Screen. Data for the mlh1 strain (AID 171);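 further: 0% = growth of vehicle-treated control cultures of the same strain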; settings: S. cerevisiae mlh1 strain growth inhibition, stronger effect = higher value
Outline: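 Compounds are applied to a genetically altered yeast strain, and its growth is compared with that of vehicle-treated cultures to give percent inhibition.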

[12] = NCI Yeast Anticancer Drug Screen. Data for the sgs1 strain (AID 173);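 further: 0% = growth of vehicle-only control cultures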; settings: S. cerevisiae sgs1 mutant, stronger effect = higher value
Outline: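 Compounds applied to genetically altered yeast; growth compared with vehicle-treated cultures to give % inhibition.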

[13] = NCI Yeast Anticancer Drug Screen. Data for the mlh1 rad18 strain (AID 175); settings: S. cerevisiae mlh1 rad18 strain growth inhibition, stronger effect = higher value
Outline: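 Cells of a genetically altered yeast strain, deficient in DNA damage repair, were treated with compound. Their growth was then compared with that of vehicle-treated cultures to give inhibition.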

[14] = NCI Yeast Anticancer Drug Screen. Data for the rad18 strain (AID 177); settings: S. cerevisiae rad18 mutant growth inhibition, stronger effect = higher value
Outline: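 Compounds are applied to a repair-deficient yeast strain, and growth is compared with that of vehicle-treated cultures to give percent inhibition.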

[15] = at 5.0 µM (retest, dose inferred, filed as 0.5)
[16] = at 50.0 µM (retest, dose inferred, filed as 5.0)

Measured: growth inhibition

CCCC#CCOC(=O)c1cc([N+](=O)[O-])cc([N+](=O)[O-])c1
inactive: [1]; at 1.2 µM -4% | [1]; at 3.7 µM 22% | [2]; at 1.2 µM 22% | [3]; at 1.2 µM -5% | [4]; at 1.2 µM 2% | [4]; at 3.7 µM 67% | [5]; at 1.2 µM -2% | [5]; at 3.7 µM 33% | [7]; at 1.2 µM -2% | [7]; at 3.7 µM 11% | [8]; [15] 23% | [9]; at 1.2 µM -9% | [9]; at 3.7 µM 4% | [10]; at 1.2 µM -5% | [11]; at 1.2 µM 1% | [11]; at 3.7 µM 30% | [12]; at 1.2 µM 4% | [14]; at 1.2 µM 4%
active: [1]; at 11.0 µM 99% | [1]; at 33.0 µM 99% | [1]; at 100.0 µM 99% | [2]; at 3.7 µM 92% | [2]; at 11.0 µM 99% | [2]; at 33.0 µM 99% | [2]; at 100.0 µM 99% | [3]; at 3.7 µM 86% | [3]; at 11.0 µM 99% | [3]; at 33.0 µM 99% | [3]; at 100.0 µM 99% | [4]; [15] 88% | [4]; at 11.0 µM 98% | [4]; at 33.0 µM 98% | [4]; [16] 99% | [4]; at 50.0 µM 99.5% | [4]; at 100.0 µM 99% | [5]; [15] 99% | [5]; at 11.0 µM 99% | [5]; at 33.0 µM 99% | [5]; [16] 100% | [5]; at 50.0 µM 99.7% | [5]; at 100.0 µM 99% | [6]; [15] 97% | [6]; [16] 100% | [6]; at 50.0 µM 99.7% | [7]; at 11.0 µM 99% | [7]; at 33.0 µM 99% | [7]; at 100.0 µM 99% | [8]; [16] 99% | [8]; at 50.0 µM 99.5% | [9]; [15] 86% | [9]; at 11.0 µM 98% | [9]; at 33.0 µM 98% | [9]; [16] 99% | [9]; at 50.0 µM 99.8% | [9]; at 100.0 µM 99% | [10]; at 3.7 µM 95% | [10]; at 11.0 µM 97% | [10]; at 33.0 µM 99% | [10]; at 100.0 µM 99% | [11]; at 11.0 µM 99% | [11]; at 33.0 µM 99% | [11]; at 100.0 µM 99% | [12]; at 3.7 µM 97% | [12]; at 11.0 µM 99% | [12]; at 33.0 µM 99% | [12]; at 100.0 µM 99% | [13]; [15] 97% | [13]; [16] 100% | [13]; at 50.0 µM 99.5% | [14]; at 3.7 µM 81% | [14]; at 11.0 µM 99% | [14]; at 33.0 µM 99% | [14]; at 100.0 µM 99%
